The values below come from the supplement of paper PMC11006884.

About 6,500 targets were measured; listed, in parts, are those with a hit and a random draw of the rest. About 2% of all pairs of compound and target were hits.

UniProt Q96S55, sequence (Q96S55 whole entry, looked up): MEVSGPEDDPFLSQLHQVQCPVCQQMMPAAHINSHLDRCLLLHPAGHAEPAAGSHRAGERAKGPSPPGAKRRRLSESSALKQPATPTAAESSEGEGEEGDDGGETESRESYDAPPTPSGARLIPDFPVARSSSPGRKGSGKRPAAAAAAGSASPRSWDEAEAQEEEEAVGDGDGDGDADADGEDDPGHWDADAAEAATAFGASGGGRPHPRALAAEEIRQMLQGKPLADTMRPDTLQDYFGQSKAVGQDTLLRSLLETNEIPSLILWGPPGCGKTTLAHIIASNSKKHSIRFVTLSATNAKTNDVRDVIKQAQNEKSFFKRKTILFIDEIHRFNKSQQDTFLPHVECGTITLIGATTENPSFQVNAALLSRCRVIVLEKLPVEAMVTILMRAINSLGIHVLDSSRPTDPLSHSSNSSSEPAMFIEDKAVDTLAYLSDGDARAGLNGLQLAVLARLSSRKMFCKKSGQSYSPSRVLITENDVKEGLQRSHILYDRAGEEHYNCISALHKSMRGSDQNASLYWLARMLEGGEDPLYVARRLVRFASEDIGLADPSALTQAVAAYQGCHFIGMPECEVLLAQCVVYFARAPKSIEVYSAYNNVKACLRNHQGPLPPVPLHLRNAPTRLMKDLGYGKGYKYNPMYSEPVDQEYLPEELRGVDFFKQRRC
UniProt Q92598, sequence (Q92598 whole entry, looked up): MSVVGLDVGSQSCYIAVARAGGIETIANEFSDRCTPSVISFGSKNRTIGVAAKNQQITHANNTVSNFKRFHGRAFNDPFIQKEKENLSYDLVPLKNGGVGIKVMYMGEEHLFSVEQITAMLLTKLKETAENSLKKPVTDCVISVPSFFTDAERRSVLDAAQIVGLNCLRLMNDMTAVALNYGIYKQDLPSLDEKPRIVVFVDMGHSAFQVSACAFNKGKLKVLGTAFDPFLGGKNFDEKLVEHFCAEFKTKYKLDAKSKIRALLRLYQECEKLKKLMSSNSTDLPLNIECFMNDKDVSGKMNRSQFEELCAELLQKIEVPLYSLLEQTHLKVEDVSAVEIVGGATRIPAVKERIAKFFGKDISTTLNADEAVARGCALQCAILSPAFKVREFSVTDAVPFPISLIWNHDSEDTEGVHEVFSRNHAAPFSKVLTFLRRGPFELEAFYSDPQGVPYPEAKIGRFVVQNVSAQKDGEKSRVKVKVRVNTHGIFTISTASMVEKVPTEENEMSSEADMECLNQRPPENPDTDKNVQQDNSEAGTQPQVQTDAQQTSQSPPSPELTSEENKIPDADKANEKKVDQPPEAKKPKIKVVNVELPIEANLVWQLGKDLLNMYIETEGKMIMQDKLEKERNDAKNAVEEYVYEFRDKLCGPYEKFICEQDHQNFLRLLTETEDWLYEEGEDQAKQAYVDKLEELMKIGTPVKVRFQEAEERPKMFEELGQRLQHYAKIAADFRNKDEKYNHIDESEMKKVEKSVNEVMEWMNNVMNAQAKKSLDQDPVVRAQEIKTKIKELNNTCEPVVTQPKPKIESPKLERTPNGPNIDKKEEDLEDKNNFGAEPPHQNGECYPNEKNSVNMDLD
UniProt Q86W56, sequence (Q86W56 whole entry, looked up): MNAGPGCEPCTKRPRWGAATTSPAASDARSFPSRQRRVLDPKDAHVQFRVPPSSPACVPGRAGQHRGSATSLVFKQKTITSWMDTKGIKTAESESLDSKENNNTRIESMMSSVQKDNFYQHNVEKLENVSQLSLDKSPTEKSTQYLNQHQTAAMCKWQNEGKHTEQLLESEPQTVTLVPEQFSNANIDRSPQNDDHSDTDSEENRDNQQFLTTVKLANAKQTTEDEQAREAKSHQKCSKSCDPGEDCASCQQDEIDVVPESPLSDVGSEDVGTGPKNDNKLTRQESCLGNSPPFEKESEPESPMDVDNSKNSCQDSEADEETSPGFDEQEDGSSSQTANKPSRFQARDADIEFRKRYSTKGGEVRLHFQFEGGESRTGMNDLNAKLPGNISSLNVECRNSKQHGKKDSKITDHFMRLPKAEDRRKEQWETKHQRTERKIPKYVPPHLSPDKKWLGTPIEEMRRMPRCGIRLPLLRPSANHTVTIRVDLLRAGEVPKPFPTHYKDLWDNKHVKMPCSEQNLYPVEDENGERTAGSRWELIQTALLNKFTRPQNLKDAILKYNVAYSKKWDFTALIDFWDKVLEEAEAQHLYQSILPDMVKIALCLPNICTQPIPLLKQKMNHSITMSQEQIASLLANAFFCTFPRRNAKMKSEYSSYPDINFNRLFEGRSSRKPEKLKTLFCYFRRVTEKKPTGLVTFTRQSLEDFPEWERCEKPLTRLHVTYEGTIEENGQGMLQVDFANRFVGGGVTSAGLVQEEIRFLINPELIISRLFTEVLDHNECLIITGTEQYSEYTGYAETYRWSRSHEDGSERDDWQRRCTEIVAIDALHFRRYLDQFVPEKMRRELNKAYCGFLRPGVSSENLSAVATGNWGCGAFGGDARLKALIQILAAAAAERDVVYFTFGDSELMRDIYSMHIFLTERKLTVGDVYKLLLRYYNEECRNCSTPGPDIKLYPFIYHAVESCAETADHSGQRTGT
UniProt Q99729, sequence (Q99729 whole entry): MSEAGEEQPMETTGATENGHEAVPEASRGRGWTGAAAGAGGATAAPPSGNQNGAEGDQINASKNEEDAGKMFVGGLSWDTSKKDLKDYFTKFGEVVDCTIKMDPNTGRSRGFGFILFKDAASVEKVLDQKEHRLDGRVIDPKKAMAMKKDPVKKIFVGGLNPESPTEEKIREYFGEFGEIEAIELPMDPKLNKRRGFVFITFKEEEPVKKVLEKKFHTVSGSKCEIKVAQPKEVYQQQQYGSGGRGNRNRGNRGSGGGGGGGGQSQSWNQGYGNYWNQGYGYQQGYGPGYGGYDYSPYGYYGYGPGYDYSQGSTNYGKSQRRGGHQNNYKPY
UniProt Q8WUB8, sequence (Q8WUB8 whole entry, looked up): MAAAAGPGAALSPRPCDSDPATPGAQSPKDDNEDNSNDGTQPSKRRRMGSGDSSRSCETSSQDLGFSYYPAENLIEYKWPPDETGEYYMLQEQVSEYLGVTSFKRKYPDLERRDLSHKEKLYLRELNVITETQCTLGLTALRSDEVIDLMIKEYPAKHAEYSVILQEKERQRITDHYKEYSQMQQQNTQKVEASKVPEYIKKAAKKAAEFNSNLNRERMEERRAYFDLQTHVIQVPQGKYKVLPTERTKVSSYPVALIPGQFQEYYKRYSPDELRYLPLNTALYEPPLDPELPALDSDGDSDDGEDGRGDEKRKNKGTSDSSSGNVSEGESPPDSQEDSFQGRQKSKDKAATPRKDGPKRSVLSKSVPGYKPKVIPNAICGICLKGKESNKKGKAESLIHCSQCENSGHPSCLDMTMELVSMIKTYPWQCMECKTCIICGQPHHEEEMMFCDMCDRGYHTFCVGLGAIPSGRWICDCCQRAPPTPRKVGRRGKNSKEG
UniProt Q99798, sequence (Q99798 whole entry, looked up): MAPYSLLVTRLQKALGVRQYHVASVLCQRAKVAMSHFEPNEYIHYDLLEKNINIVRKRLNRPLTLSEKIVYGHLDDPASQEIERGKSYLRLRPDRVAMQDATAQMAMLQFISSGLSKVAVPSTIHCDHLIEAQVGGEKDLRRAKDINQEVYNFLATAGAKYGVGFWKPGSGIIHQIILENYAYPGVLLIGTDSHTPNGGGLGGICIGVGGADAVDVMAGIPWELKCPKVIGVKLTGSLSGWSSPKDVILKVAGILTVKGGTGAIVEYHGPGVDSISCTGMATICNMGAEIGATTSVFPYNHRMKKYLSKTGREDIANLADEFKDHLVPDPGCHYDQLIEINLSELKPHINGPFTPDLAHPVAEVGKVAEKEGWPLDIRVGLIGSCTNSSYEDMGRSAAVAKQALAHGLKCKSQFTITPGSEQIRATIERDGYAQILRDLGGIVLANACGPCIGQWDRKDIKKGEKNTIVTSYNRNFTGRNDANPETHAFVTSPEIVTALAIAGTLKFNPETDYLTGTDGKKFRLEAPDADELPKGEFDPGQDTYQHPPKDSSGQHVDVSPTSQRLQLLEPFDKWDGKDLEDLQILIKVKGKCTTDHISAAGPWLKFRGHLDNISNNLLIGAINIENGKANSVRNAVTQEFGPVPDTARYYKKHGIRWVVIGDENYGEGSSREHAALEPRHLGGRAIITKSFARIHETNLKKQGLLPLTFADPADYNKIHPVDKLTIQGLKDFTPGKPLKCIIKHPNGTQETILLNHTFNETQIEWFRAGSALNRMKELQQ
UniProt Q9BSH5, sequence (Q9BSH5 whole entry, looked up): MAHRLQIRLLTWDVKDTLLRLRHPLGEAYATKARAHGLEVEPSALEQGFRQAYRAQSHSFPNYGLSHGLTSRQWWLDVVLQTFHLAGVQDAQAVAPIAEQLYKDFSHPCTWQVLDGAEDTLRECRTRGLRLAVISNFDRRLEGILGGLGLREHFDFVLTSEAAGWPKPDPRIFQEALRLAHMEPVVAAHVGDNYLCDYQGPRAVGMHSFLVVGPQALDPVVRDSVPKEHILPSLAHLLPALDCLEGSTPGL
UniProt Q96DC7, sequence (Q96DC7 whole entry): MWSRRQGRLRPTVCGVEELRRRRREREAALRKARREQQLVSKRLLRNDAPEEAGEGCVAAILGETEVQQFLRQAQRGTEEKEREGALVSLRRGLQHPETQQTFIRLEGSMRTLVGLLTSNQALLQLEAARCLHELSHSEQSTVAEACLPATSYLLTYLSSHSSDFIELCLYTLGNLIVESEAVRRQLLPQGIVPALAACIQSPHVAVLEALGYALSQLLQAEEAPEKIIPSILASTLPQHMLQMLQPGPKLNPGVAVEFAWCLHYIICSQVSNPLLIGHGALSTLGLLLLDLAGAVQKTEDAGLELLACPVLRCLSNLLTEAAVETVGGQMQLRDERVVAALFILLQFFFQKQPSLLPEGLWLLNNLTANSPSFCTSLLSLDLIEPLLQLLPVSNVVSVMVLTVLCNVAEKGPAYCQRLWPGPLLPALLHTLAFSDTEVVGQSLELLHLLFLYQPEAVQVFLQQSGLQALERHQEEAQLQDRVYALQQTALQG
UniProt Q96GX2, sequence (Q96GX2 whole entry): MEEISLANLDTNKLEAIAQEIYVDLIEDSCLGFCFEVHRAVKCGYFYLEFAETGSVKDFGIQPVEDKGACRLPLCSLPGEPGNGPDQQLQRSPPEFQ

Compound in this assay: COC(=O)C#Cc1ccccc1 [methyl 3-phenylpropiolate]
Briefly: log2 ratio of iodoacetamide-alkyne labeling of the cysteine site, DMSO over compound (competition); higher = stronger covalent engagement of the cysteine by the compound, active = 1 or more. The conditions noted are these: 500 µM; treatment time 1 h; system: HEK293T cell lysate. In a few lines: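 Three replicates, each with duplicate channels, were prepared from HEK293T lysate (2 mg/mL) treated with vehicle or electrophile at 500 µM for 1 h at ambient temperature. Iodoacetamide alkyne was then applied for 1 h, and samples were clicked to sCIP-TMT reagents, pooled, trypsin-digested overnight at 37 °C, enriched on streptavidin, acid-eluted and analysed on Orbitrap Eclipse LC-MS/MS with FAIMS, with FragPipe quantification. The log2 competition ratio per cysteine is the mean control-channel divided by the mean compound-channel reporter intensity. Cysteines quantified in only one replicate were left out.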
On to TMCO6 C57 (UniProt Q96DC7), for which the “log2 ratio of iodoacetamide-alkyne labeling” value (from here on “log2 ratio”) was 0.394 (inactive). ATXN7L3B C75 (UniProt Q96GX2): the “log2 ratio” value is 1.03 (active). Then UniProt Q8NFC6_C2164, with 0.286 (inactive); and ZFYVE16 C292 (UniProt Q7Z3T8), with 0.185 (inactive); and TRMT2A C463 (UniProt Q8IZ69), with 1.1 (active). Then PNPLA6 C409 (UniProt Q8IY17), with 0.4 (inactive).

Turning to NUP205 C877 (UniProt Q92621), the “log2 ratio” value is 0.102 (inactive).

As for TXNDC17 C43 (UniProt Q9BRA2), the “log2 ratio” value was 1.34 (active). As for HDHD3 C243 (UniProt Q9BSH5), the “log2 ratio” value is 0.16 (inactive). Then ZNF428 C114 (UniProt Q96B54), with 0.0848 (inactive); and PHF10 C134 (UniProt Q8WUB8), with 0.0674 (inactive); and ZNF318 C1559 (UniProt Q5VUA4), with 0.605 (inactive). As to STRBP C40 (UniProt Q96SI9), the “log2 ratio” value is 0.168 (inactive). Take PARG C963 (UniProt Q86W56): the “log2 ratio” value is 0.0715 (inactive). Then HDAC2 C417 (UniProt Q92769), with 0.126 (inactive); and UniProt Q92616_C36, with 0.339 (inactive).

As for ACO2 C448 (UniProt Q99798), the “log2 ratio” value was 1.71 (active).

On to SIN3A C486 (UniProt Q96ST3), for which the “log2 ratio” value was -0.0562 (inactive). Take UniProt Q96HE7_C241: the “log2 ratio” value was 0.0793 (inactive).

Take UniProt Q86Y56_C173: the “log2 ratio” value is 0.779 (inactive). As for UniProt Q7Z5K2_C251, the “log2 ratio” value is 0.11 (inactive). Take WRNIP1 C39 (UniProt Q96S55): the “log2 ratio” value was -0.0706 (inactive).

For the target UniProt Q8IX01_C183, the “log2 ratio” value was 0.451 (inactive). Then CWF19L1 C176 (UniProt Q69YN2), with -0.136 (inactive); and ZFYVE16 C174 (UniProt Q7Z3T8), with 0.35 (inactive); and DCUN1D4 C253 (UniProt Q92564), with 0.287 (inactive). Then TMEM209 C301 (UniProt Q96SK2), with 0.858 (inactive).

For UniProt Q7LBC6_C1212, the “log2 ratio” value was 0.571 (inactive). With LPCAT1 C216 (UniProt Q8NF37), the “log2 ratio” value is 0.211 (inactive).

For FAM122B C155 (UniProt Q7Z309), the “log2 ratio” value was 1.05 (active). Then GIGYF2 C289 (UniProt Q6Y7W6), with -0.00206 (inactive).

As for HSPH1 C650 (UniProt Q92598), the “log2 ratio” value is 0.025 (inactive).

In the case of HNRNPAB C98 (UniProt Q99729), the “log2 ratio” value was -0.0694 (inactive).

With UniProt Q7Z5K2_C94, the “log2 ratio” value was 0.262 (inactive). Regarding DDX54 C73 (UniProt Q8TDD1), the “log2 ratio” value is 0.301 (inactive).
